The target in this assay is Streptavidin (Streptomyces avidinii) (UniProt P22629). In words: streptavidin binders on small-molecule microarray, primary screen, artefact control for SMM compound annotation, biophysical, 635/667 nm fluorescence (AID 1147).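 Note: signal reflects streptavidin binding to arrayed compounds as a control protein.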 Particulars: streptavidin binding, higher = more signal.
Chain of Streptavidin (Streptomyces avidinii) (P22629 whole entry, looked up): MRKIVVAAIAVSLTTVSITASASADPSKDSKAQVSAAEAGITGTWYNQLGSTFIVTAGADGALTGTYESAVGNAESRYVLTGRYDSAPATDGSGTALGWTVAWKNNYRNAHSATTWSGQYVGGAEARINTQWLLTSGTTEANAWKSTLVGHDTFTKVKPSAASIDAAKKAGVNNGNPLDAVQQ
`C=CC1c2cc(O)c(OC)cc2CCN1Cc1cccc(OC(F)(F)F)c1` (stereo not given) returned a composite z-score of 0.577.
The result for `CC(C)[Si](C#C[Si](C(C)C)(C(C)C)C(C)C)(O[C@H](C)c1cn(Cc2ccccc2)nn1)C(C)C` reads 1.32; that for `O=C1O[C@H](c2ccccc2)[C@H](c2ccccc2)N2[C@H]1[C@@H](C(=O)NC[C@H](O)c1ccccc1)[C@]1(C(=O)Nc3ccc(C#CC4=CCCCC4)cc31)[C@H]2c1ccccc1OCCO`, 0.787; that for `COc1ccc(-c2cc3c(c(Cc4ccccc4)n2)[Si](C(C)C)(C(C)C)OC3)cn1`, -0.32.
The result for `C=CCC(OC(C)=O)[C@@H]1[C@@H](N(Cc2ccc(-c3cccc(C(F)(F)F)c3)o2)C(=O)Cc2ccc(OC)cc2)c2cc(OCCCO)ccc2N1C(=O)c1ccc2ccccc2c1` (stereo not given in full) reads -0.445; that for `CCC(CC)C(O)C1C=CC2C(=O)N(c3ccccc3)C(=O)C2N1Nc1ccccc1` (stereo not given), 1.21.
As for `CN1C(=O)C2C=CC(C(O)c3c(F)cccc3Cl)N(NC(=O)OC(C)(C)C)C2C1=O` (stereo not given), the composite z-score is 1.18.
Then `C=C[C@H](C)[C@@H](OC(=O)Nc1ccc(SC)cc1)c1ccc(O)c2ccccc12`, with 1.26.
Then `COc1ccccc1CN1C(=O)c2ccccc2[C@@H](C(=O)NCc2ccccc2)[C@@H]1c1ccc(CO)cc1`, with -0.515; and `O=C1OCC=C[C@H]2OC34C=CCN(Cn5nnc6ccccc65)C(=O)[C@H]3N(CCCCCO)C(=O)[C@@H]4[C@@H]12` (stereo not given in full), with -0.573; and `Cc1ccc(S[C@]2(C(=O)NCC(C)C)CC(=O)N(Cc3cc(C(F)(F)F)cc(C(F)(F)F)c3)[C@@H]2c2ccc(CO)cc2)cc1`, with -0.342.
The result for `CS(=O)(=O)CCOC(=O)C1=CC(CCCO)=CC(C2CC2)N(Cc2cc3c(cc2Br)OCO3)C=C1C(=O)OCCS(C)(=O)=O` (stereo not given) reads 0.635; that for `C=CCOC(=O)[C@H]1[C@@H]2C(=O)O[C@@H](c3ccccc3)[C@@H](c3ccccc3)N2[C@@H](c2ccc(OCCOC(=O)[C@H]3C[C@H]4C(=O)N[C@@H](CCCCN(C)C)C(=O)N4[C@H]3c3cccc(OCCO)c3)cc2)[C@]12C(=O)Nc1ccc(I)cc12`, 0.457.
The compound `COc1ccc([Si](C)(C)[C@H]2[C@H](CC(=O)N3CCC[C@H]3CO)O[C@@]3(C(=O)N(Cc4cccc(N5CCOC5=O)c4)c4ccccc43)[C@@H]2C)cc1` registered a composite z-score of 0.0063.
Then `O=C1OCCC=C[C@H]2OC34C=CCN(c5ccc(Cl)cc5)C(=O)[C@H]3N(CCCO)C(=O)[C@@H]4C12` (stereo not given in full), with -0.414; and `COc1ccc(C(O)C2C=CC3C(=O)N(C)C(=O)C3N2N(c2ccccc2)c2ccccc2)c2ccccc12` (stereo not given), with 0.797.
As for `COCC(=C=CC[C@H](O)c1cccc(OCCO)c1)CCO`, the composite z-score is -0.33.
Then `CC[C@@H]1C=C(C(=O)O)[C@H](c2ccc(C)cc2)N1S(=O)(=O)c1ccc(C)cc1`, with 0.583.
The compound `O=C1NC(=O)C2C1C=CC(C(O)C1CC=CCC1)N2Nc1ccccn1` (stereo not given) showed a composite z-score of 0.0992.
The result for `COc1ccc(C(=O)Nc2cccc(CN3C(=O)[C@]4(O[C@H](CCn5cc(CCO)nn5)[C@@H]([Si](C)(C)c5ccc(OC)cc5)[C@@H]4C)c4ccccc43)c2)cc1` reads 0.38; that for `CS(=O)(=O)CCOC(=O)C1=CC(CCCO)=CC(c2ccc(CN3CCCC3)cc2)N(Cc2cccc(OC(F)(F)F)c2)C=C1C(=O)OCCS(C)(=O)=O` (stereo not given), 0.812; that for `COC(=O)c1c2oc(c1C(=O)OC)C(=O)N[C@@H](C(C)C)Cn1cc(nn1)C1(CCCCC1)NC(=O)N[C@H](CO)CC2`, 0.177.
Then `O=C1O[C@@H](c2ccccc2)[C@@H](c2ccccc2)N2[C@@H](c3ccc(OCCO)cc3)[C@]3(C(=O)Nc4ccc(C#CCCO)cc43)[C@@H](C(=O)NC[C@H](O)c3ccccc3)[C@H]12`, with 0.477; and `CC(c1ccccc1)C(O)C1C=CC2C(=O)N(c3ccccc3)C(=O)C2N1Nc1ccccc1` (stereo not given), with 1.67.
Then `CC1CC/C=C\[C@H]2OC34C=CCN(Cc5ccccc5)C(=O)[C@H]3N(C(C)CO)C(=O)[C@@H]4C2C(=O)O1` (stereo not given in full), with -0.556.

(Values after PubChem BioAssay.)
